# Laboratory results as given in the supplement of paper PMC6411743.
# ± gives the standard deviation of the averaged measurements. Of roughly 6,200 targets only a part is listed; those with the largest changes were picked by preference.
# Compound: Nc1ncnc2c1ncn2[C@@H]1O[C@H](COP(=O)(O)OP(=O)(O)NP(=O)(O)O)[C@@H](O)[C@H]1O [adenylyl imidodiphosphate]
# Assay: NP40-soluble protein abundance relative to vehicle (solubility fold change) (ratio); higher = more soluble protein in presence of AMP-PNP
# Details: concentration: 4mM
# In short: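 Jurkat crude lysate prepared with a Dounce homogeniser was treated at eight concentrations spanning 0.1 to 10 mM, 10 min at room temperature then 3 min at 37 °C. Solubilisation with 0.8% NP40 and benzonase and ultracentrifugation preceded TMT labelling of the supernatant for LC-MS/MS. Fold change against the detergent-processed vehicle was determined per replicate from vsn-normalised intensities, across three independent experiments.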
# Chain of UniProt O43716 (O43716 whole entry, looked up, other chains not shown): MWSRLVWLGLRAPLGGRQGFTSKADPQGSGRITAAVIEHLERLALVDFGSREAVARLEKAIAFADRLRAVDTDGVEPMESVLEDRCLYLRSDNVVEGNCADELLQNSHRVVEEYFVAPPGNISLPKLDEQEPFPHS
# Chain of UniProt Q13557 (Q13557 whole entry, one chain of several): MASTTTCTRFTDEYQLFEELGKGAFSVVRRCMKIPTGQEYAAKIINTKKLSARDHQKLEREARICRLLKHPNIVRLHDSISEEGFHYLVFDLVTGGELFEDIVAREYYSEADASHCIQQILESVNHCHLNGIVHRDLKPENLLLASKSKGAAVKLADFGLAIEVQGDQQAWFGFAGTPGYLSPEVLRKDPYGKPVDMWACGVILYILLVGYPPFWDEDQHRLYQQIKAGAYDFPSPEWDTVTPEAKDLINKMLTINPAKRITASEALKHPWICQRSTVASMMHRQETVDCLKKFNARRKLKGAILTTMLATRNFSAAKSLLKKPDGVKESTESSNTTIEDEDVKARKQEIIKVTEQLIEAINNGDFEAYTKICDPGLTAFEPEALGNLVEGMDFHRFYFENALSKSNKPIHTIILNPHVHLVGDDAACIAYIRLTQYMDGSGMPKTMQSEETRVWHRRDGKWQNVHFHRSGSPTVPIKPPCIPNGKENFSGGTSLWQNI
# Chain of UniProt O95772 (O95772 whole entry, one chain of several): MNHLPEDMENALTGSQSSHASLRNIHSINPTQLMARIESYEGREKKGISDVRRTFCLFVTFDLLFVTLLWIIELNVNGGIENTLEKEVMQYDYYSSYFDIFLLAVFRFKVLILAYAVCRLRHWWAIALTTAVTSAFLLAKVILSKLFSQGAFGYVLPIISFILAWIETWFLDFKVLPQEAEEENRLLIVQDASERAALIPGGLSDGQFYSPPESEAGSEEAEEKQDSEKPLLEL
# Chain of UniProt Q9HC38 (Q9HC38 whole entry, one chain of several): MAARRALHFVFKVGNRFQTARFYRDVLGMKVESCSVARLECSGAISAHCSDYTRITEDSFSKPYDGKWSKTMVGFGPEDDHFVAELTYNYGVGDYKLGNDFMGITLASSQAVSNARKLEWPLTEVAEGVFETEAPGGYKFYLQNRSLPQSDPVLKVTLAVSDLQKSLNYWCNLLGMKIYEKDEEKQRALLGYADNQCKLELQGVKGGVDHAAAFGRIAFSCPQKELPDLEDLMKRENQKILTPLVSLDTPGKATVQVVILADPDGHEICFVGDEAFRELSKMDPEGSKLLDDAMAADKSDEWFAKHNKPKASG
# Chain of UniProt Q13309 (Q13309 whole entry, one chain of several): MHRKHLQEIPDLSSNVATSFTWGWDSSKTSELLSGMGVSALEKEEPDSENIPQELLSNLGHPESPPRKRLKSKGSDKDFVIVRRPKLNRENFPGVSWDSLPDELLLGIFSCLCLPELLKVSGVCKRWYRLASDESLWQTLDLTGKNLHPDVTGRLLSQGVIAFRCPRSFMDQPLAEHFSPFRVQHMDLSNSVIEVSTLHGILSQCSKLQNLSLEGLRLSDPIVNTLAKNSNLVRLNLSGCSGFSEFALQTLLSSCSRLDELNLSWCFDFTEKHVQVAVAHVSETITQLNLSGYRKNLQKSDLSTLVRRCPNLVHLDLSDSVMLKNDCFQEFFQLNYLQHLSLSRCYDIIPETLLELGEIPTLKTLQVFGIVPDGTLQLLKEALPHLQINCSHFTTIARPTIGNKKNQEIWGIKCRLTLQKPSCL
# Chain of UniProt O14734 (O14734 whole entry, one chain of several): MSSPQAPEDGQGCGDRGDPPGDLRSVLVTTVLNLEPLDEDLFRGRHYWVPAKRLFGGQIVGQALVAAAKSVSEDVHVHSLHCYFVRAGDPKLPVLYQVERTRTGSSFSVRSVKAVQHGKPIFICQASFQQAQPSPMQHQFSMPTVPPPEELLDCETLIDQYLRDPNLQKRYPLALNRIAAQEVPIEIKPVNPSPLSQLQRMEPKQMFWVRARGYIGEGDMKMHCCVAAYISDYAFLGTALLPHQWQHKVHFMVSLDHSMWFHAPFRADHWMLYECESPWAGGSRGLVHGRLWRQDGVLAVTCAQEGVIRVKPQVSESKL
# Chain of UniProt Q9P289 (Q9P289 whole entry, looked up, one chain of several): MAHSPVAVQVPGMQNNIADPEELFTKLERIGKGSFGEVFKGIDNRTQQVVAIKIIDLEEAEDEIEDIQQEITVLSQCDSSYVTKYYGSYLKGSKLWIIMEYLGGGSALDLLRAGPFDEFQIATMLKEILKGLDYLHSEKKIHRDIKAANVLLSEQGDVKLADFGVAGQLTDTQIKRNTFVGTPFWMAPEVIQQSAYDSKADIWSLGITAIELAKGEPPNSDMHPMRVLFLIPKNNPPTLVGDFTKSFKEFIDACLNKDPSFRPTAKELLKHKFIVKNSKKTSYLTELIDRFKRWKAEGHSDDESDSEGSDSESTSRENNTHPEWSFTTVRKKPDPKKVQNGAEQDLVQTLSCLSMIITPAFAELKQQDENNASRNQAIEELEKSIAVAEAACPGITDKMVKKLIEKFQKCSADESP
# Chain of UniProt O43169 (O43169 whole entry, one chain of several): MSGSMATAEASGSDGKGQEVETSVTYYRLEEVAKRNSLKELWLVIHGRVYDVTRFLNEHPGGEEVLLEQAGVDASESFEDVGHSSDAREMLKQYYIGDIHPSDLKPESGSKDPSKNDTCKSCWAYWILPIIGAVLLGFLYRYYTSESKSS
# Chain of UniProt Q9NWL6 (Q9NWL6 whole entry, one chain of several): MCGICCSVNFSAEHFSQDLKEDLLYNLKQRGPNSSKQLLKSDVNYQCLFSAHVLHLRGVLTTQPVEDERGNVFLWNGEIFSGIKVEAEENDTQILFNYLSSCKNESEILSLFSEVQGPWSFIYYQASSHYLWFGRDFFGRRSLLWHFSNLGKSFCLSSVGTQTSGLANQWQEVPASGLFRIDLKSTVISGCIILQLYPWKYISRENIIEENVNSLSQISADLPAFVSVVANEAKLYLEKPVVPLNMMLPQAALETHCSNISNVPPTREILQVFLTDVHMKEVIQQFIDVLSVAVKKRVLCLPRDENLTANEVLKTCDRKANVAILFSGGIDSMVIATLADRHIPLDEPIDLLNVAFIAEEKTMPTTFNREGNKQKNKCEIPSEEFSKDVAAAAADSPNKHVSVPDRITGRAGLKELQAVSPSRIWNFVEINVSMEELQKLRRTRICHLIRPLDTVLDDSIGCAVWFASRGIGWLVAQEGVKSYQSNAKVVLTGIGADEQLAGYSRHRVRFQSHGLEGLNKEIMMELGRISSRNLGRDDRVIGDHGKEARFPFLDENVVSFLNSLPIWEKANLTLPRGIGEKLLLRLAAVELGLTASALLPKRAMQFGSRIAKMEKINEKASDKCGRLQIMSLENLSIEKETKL
# Chain of UniProt A6NKD9 (A6NKD9 whole entry): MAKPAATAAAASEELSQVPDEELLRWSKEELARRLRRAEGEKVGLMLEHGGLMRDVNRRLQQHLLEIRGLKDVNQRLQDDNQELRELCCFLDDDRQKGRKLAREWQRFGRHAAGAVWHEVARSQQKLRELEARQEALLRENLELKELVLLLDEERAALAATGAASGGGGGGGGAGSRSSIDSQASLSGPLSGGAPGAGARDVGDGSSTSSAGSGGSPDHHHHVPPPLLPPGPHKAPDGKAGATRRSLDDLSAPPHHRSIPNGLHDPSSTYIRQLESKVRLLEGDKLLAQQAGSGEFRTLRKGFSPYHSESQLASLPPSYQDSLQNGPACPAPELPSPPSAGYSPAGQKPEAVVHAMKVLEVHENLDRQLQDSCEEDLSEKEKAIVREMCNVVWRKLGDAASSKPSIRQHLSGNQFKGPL
# Chain of UniProt Q8TAQ2 (Q8TAQ2 whole entry, one chain of several): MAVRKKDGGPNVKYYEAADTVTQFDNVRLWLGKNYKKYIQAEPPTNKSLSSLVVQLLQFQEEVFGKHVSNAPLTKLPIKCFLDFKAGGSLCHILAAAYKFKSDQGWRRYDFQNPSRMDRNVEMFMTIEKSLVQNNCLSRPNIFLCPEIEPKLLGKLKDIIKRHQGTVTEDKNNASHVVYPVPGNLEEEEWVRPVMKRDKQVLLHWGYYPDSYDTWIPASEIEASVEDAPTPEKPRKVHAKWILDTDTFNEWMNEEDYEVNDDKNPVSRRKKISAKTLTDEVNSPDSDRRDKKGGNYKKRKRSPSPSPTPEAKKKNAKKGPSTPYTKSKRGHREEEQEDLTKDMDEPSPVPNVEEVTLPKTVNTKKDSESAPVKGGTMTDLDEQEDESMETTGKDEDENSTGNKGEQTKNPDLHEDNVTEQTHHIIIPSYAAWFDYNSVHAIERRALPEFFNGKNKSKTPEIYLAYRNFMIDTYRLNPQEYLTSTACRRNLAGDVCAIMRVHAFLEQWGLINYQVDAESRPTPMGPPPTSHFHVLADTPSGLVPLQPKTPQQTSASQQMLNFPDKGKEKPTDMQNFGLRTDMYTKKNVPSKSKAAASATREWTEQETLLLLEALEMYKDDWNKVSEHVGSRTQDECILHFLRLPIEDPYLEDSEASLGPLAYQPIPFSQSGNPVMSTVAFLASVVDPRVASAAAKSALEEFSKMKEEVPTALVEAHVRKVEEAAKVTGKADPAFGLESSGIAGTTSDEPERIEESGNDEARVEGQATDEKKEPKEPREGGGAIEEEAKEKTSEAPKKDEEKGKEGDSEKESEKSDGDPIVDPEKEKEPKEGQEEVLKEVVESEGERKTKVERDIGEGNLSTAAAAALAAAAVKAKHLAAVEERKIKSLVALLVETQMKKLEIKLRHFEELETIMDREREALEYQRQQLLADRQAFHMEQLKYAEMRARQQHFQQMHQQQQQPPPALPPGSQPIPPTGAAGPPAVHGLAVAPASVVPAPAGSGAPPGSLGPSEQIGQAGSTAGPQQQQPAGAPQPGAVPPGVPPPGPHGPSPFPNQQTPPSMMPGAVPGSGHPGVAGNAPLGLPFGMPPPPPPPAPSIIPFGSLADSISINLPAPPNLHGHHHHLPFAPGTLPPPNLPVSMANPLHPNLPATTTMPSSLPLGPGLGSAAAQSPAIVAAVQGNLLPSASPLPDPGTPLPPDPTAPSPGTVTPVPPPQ
row,Target,NP40-soluble protein abundance
1,C9JKL2|O95772|O95772-2|C9J3F5|C9JJ39|C9JPX5 (UniProt O95772),1.01 ± 0.016
2,H7C5A7|O14734 (UniProt O14734),0.956 ± 0.013
3,J3KNF8|O43169 (UniProt O43169),1.1 ± 0.049
4,SART1 (UniProt O43290),1.11 ± 0.034
5,H0YIV9|O43716 (UniProt O43716+H0YIV9),1.01 ± 0.03
6,J3KNN5|Q9UJV9 (UniProt Q9UJV9),1.13 ± 0.073
7,CHMP2A (UniProt O43633),0.936 ± 0.021
8,C9JIF9|P13798 (UniProt P13798),0.915 ± 0.0095
9,ZC3H11A (UniProt O75152),0.853 ± 0.13
10,F8VXC8|Q8TAQ2|Q8TAQ2-2|Q8TAQ2-3 (UniProt Q8TAQ2),1.04 ± 0.047
11,I3L4X7|Q13227|Q13227-2 (UniProt Q13227),1.02 ± 0.064
12,E9PBG7|E9PF82|Q13557|Q13557-10|Q13557-11|Q13557-12|Q13557-3|Q13557-4|Q13557-5|Q13557-6|Q13557-8|Q13557-9 (UniProt Q13557),0.903 ± 0.017
13,A0A0A0MTB8|Q8NI36 (UniProt Q8NI36),1.37 ± 0.12
14,F8VU39|J3KPG5|Q9UIF9|Q9UIF9-2|Q9UIF9-3 (UniProt Q9UIF9),1.023 ± 0.0073
15,A0A0B4J220 (UniProt E9PRG8),1.2 ± 0.045
16,F5H0R1|Q9H6E5 (UniProt Q9H6E5),1.02 ± 0.016
17,E7ESS3|K7EKW3|Q71RG4|Q71RG4-2 (UniProt Q71RG4),1 ± 0.039

row,Target,NP40-soluble protein abundance
1,K7EK07|P84243 (UniProt P84243+K7EK07),1.01 ± 0.084
2,A0A0A0MTL5|Q13309|Q13309-2 (UniProt Q13309),0.976 ± 0.029
3,CDIPT (UniProt O14735),1 ± 0.019
4,J3KPP4|O95232 (UniProt O95232),1.06 ± 0.019
5,F8W1A0|P36873 (UniProt P36873),0.972 ± 0.014
6,PSMD3 (UniProt O43242),0.885 ± 0.091
7,F5H7W8|Q96C57 (UniProt Q96C57),1.25 ± 0.058
8,CCDC85C (UniProt A6NKD9),0.953 ± 0.035
9,F6TLX2|Q9HC38-2 (UniProt Q9HC38),0.981 ± 0.03
10,B4E0Y9|Q8NBY1|Q9P289 (UniProt Q9P289),1.01 ± 0.034
11,I3VM54|Q9Y2K7 (UniProt Q9Y2K7),1.17 ± 0.037
12,E9PLV1|Q9NQV6|Q9NQV6-1|Q9NQV6-2|Q9NQV6-4|Q9NQV6-5|Q9NQV6-6|Q9NQV6-7|E9PRS0 (UniProt Q9NQV6),0.9952 ± 0.0059
13,G3V4X1|P62191|P62191-2 (UniProt P62191),0.888 ± 0.079
14,D6RCD0|Q8NBQ5 (UniProt Q8NBQ5),1.01 ± 0.047
15,L0R819 (UniProt Q9NWL6),1.01 ± 0.026
16,H7BYF2|Q5JRG1|Q9BVL2|Q9BVL2-2|Q9BVL2-3 (UniProt Q9BVL2),1.04 ± 0.053

# Same assay, conditions: concentration: 6mM
row,Target,NP40-soluble protein abundance
1,C9JKL2|O95772|O95772-2|C9J3F5|C9JJ39|C9JPX5 (UniProt O95772),0.989 ± 0.028
2,H7C5A7|O14734 (UniProt O14734),0.984 ± 0.061
3,J3KNF8|O43169 (UniProt O43169),1.08 ± 0.047
4,SART1 (UniProt O43290),1.22 ± 0.089
5,H0YIV9|O43716 (UniProt O43716+H0YIV9),0.988 ± 0.012
6,J3KNN5|Q9UJV9 (UniProt Q9UJV9),1.12 ± 0.035
7,CHMP2A (UniProt O43633),0.966 ± 0.043
8,C9JIF9|P13798 (UniProt P13798),0.903 ± 0.014
9,ZC3H11A (UniProt O75152),0.936 ± 0.094
10,F8VXC8|Q8TAQ2|Q8TAQ2-2|Q8TAQ2-3 (UniProt Q8TAQ2),1.04 ± 0.1
11,I3L4X7|Q13227|Q13227-2 (UniProt Q13227),1.08 ± 0.067
12,E9PBG7|E9PF82|Q13557|Q13557-10|Q13557-11|Q13557-12|Q13557-3|Q13557-4|Q13557-5|Q13557-6|Q13557-8|Q13557-9 (UniProt Q13557),0.89 ± 0.054
13,A0A0A0MTB8|Q8NI36 (UniProt Q8NI36),1.55 ± 0.11
14,F8VU39|J3KPG5|Q9UIF9|Q9UIF9-2|Q9UIF9-3 (UniProt Q9UIF9),1.02 ± 0.039
15,A0A0B4J220 (UniProt E9PRG8),1.26 ± 0.1
16,F5H0R1|Q9H6E5 (UniProt Q9H6E5),0.973 ± 0.032
17,E7ESS3|K7EKW3|Q71RG4|Q71RG4-2 (UniProt Q71RG4),0.996 ± 0.012

row,Target,NP40-soluble protein abundance
1,K7EK07|P84243 (UniProt P84243+K7EK07),1.08 ± 0.13
2,A0A0A0MTL5|Q13309|Q13309-2 (UniProt Q13309),0.932 ± 0.053
3,CDIPT (UniProt O14735),1.01 ± 0.088
4,J3KPP4|O95232 (UniProt O95232),1.22 ± 0.015
5,F8W1A0|P36873 (UniProt P36873),0.985 ± 0.03
6,PSMD3 (UniProt O43242),0.906 ± 0.087
7,F5H7W8|Q96C57 (UniProt Q96C57),1.29 ± 0.047
8,CCDC85C (UniProt A6NKD9),0.9849 ± 0.007
9,F6TLX2|Q9HC38-2 (UniProt Q9HC38),0.958 ± 0.035
10,B4E0Y9|Q8NBY1|Q9P289 (UniProt Q9P289),1.05 ± 0.036
11,I3VM54|Q9Y2K7 (UniProt Q9Y2K7),1.26 ± 0.12
12,E9PLV1|Q9NQV6|Q9NQV6-1|Q9NQV6-2|Q9NQV6-4|Q9NQV6-5|Q9NQV6-6|Q9NQV6-7|E9PRS0 (UniProt Q9NQV6),0.989 ± 0.021
13,G3V4X1|P62191|P62191-2 (UniProt P62191),0.896 ± 0.1
14,D6RCD0|Q8NBQ5 (UniProt Q8NBQ5),1.06 ± 0.079
15,L0R819 (UniProt Q9NWL6),0.996 ± 0.089
16,H7BYF2|Q5JRG1|Q9BVL2|Q9BVL2-2|Q9BVL2-3 (UniProt Q9BVL2),1.03 ± 0.033
